PMC6212790, “How bacterial xenogeneic silencer rok distinguishes foreign from self DNA in its resident genome”
In all, about 33,000 sequences were measured (“e-score”: median about -0.037, highest 2% from about 0.34 on). The sample as a whole holds a higher share of the highest values than the screen did.

Target: T1, GST-Rok (full length) (Bacillus subtilis subsp. subtilis str. …, UniProt O34857 1-191)
T1 sequence: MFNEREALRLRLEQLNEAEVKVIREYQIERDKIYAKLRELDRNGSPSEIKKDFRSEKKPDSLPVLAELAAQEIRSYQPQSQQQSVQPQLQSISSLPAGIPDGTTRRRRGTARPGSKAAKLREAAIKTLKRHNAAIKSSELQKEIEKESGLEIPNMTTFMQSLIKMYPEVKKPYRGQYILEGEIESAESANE
Experiment: protein binding microarray; Rok is a gene silencer of Bacillus subtilis; high values mean tight binding
Details: protein: recombinant; tags: GST (pTH5325, pDEST15-Magic modified); dsDNA, one strand shown
How it was run: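 Every oligonucleotide joins a 25-mer constant primer to a 35-mer variable part drawn from a de Bruijn sequence of order 10, so each non-palindromic 8-mer appears at least 32 times and each palindromic 8-mer 16 times. The preference for every 8-mer is reported as a unitless, rank-based enrichment score (E-score). This score spans 0.5 for the most favored 8-mer to −0.5 for the most disfavored.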

**Q.** How did the binding signal turn out when ATGTAGAA was run?
**A.** 0.423 E-score

**Q.** How did the binding signal turn out when AACTAGAC was run?
**A.** 0.103 E-score

**Q.** With AGGAAGAA as the sequence, how does the binding signal read?
**A.** -0.0233 E-score

**Q.** Which binding signal does the source give for ACGAAACA here?
**A.** 0.0691 E-score

**Q.** Which binding signal does the source give for CGCGTTAG here?
**A.** 0.07 E-score

**Q.** For GAATTATA, which binding signal is on record?
**A.** 0.326 E-score

**Q.** Which binding signal does the source give for ATGTGCTA here?
**A.** 0.222 E-score

**Q.** CATACTCC was tested. Which binding signal did it give?
**A.** -0.0183 E-score

**Q.** Which binding signal does the source give for AATATACG here?
**A.** 0.268 E-score

**Q.** How did the binding signal turn out when CTTACAAG was run?
**A.** -0.114 E-score

**Q.** How did the binding signal turn out when AGTACTAC was run?
**A.** 0.389 E-score

**Q.** For CGGACTTC, which binding signal is on record?
**A.** -0.0622 E-score

**Q.** How did the binding signal turn out when ACTAAAAA was run?
**A.** 0.21 E-score

**Q.** CTACCATA was tested. Which binding signal did it give?
**A.** 0.328 E-score

**Q.** For ATCGTCCA, which binding signal is on record?
**A.** -0.0609 E-score

**Q.** With GCGACTGA as the sequence, how does the binding signal read?
**A.** 0.0748 E-score

**Q.** With ATGCATTG as the sequence, how does the binding signal read?
**A.** 0.0725 E-score

**Q.** How did the binding signal turn out when AATGTATC was run?
**A.** 0.224 E-score

**Q.** How did the binding signal turn out when CAATATAA was run?
**A.** 0.213 E-score

**Q.** AATACCTA was tested. Which binding signal did it give?
**A.** 0.267 E-score

**Q.** CTTTCTAA was tested. Which binding signal did it give?
**A.** 0.162 E-score

**Q.** GTAGCTAC was tested. Which binding signal did it give?
**A.** 0.436 E-score

**Q.** Which binding signal does the source give for ATAGTATC here?
**A.** 0.321 E-score

**Q.** With CAATCTAG as the sequence, how does the binding signal read?
**A.** 0.285 E-score

**Q.** How did the binding signal turn out when GAGTAGAA was run?
**A.** 0.202 E-score

**Q.** CGTATATA was tested. Which binding signal did it give?
**A.** 0.28 E-score

**Q.** Which binding signal does the source give for GAAGTAAA here?
**A.** 0.237 E-score

**Q.** Which binding signal does the source give for TAATAACA here?
**A.** 0.238 E-score

**Q.** How did the binding signal turn out when AAGGCGGT was run?
**A.** -0.0994 E-score

**Q.** With GATAGCAA as the sequence, how does the binding signal read?
**A.** 0.189 E-score

**Q.** For ATACAATA, which binding signal is on record?
**A.** 0.359 E-score

**Q.** For AAGCCTCT, which binding signal is on record?
**A.** -0.124 E-score

**Q.** With ATAACTAC as the sequence, how does the binding signal read?
**A.** 0.316 E-score

**Q.** How did the binding signal turn out when AGAGCTAG was run?
**A.** -0.0248 E-score

**Q.** With AATCAATA as the sequence, how does the binding signal read?
**A.** 0.296 E-score

**Q.** ATTAATGG was tested. Which binding signal did it give?
**A.** 0.0209 E-score

**Q.** For AGTAAATC, which binding signal is on record?
**A.** 0.262 E-score

**Q.** Which binding signal does the source give for AAGGTAGC here?
**A.** 0.133 E-score

**Q.** With GGATGTTA as the sequence, how does the binding signal read?
**A.** 0.0229 E-score

**Q.** Which binding signal does the source give for AGCTACCC here?
**A.** -0.139 E-score

**Q.** For TACTTACA, which binding signal is on record?
**A.** 0.331 E-score

**Q.** With GGAAGCTA as the sequence, how does the binding signal read?
**A.** 0.285 E-score

**Q.** ATTACCTG was tested. Which binding signal did it give?
**A.** 0.126 E-score

**Q.** How did the binding signal turn out when CCTGTAGA was run?
**A.** 0.0279 E-score

**Q.** Which binding signal does the source give for CTAACTAA here?
**A.** 0.29 E-score

**Q.** Which binding signal does the source give for ACAAATTA here?
**A.** 0.338 E-score

**Q.** For TATCAATA, which binding signal is on record?
**A.** 0.343 E-score

**Q.** How did the binding signal turn out when AATCTACA was run?
**A.** 0.326 E-score

**Q.** ATGAATTA was tested. Which binding signal did it give?
**A.** 0.353 E-score

**Q.** For CTGCGCTA, which binding signal is on record?
**A.** -0.143 E-score

**Q.** GACAAACA was tested. Which binding signal did it give?
**A.** 0.0661 E-score

**Q.** AGGAATGC was tested. Which binding signal did it give?
**A.** -0.0829 E-score

**Q.** CCTTTCTA was tested. Which binding signal did it give?
**A.** 0.158 E-score

**Q.** With CTAATTTC as the sequence, how does the binding signal read?
**A.** 0.162 E-score

**Q.** With ATGTAGTA as the sequence, how does the binding signal read?
**A.** 0.403 E-score

**Q.** For ACAAATTG, which binding signal is on record?
**A.** -0.0361 E-score

**Q.** How did the binding signal turn out when ACTACCAT was run?
**A.** 0.352 E-score

**Q.** For TAATACGA, which binding signal is on record?
**A.** 0.377 E-score

**Q.** With AGCGGTAC as the sequence, how does the binding signal read?
**A.** -0.166 E-score

**Q.** With AGATAACA as the sequence, how does the binding signal read?
**A.** 0.241 E-score

**Q.** AACTAATG was tested. Which binding signal did it give?
**A.** 0.339 E-score

**Q.** For ATACCTAC, which binding signal is on record?
**A.** 0.351 E-score

**Q.** For CATCTATC, which binding signal is on record?
**A.** 0.289 E-score

**Q.** Which binding signal does the source give for CATATACC here?
**A.** 0.259 E-score

**Q.** Which binding signal does the source give for ACTAGACA here?
**A.** 0.054 E-score

**Q.** For TAGCTATA, which binding signal is on record?
**A.** 0.346 E-score

**Q.** How did the binding signal turn out when AAATATGT was run?
**A.** 0.338 E-score

**Q.** With AATACACA as the sequence, how does the binding signal read?
**A.** 0.234 E-score

**Q.** With AGCACTAA as the sequence, how does the binding signal read?
**A.** -0.126 E-score

**Q.** With GTGTATAA as the sequence, how does the binding signal read?
**A.** 0.246 E-score

**Q.** With AATACTGT as the sequence, how does the binding signal read?
**A.** 0.171 E-score

**Q.** For ATAGATAA, which binding signal is on record?
**A.** 0.297 E-score

**Q.** For ATAATTTG, which binding signal is on record?
**A.** 0.284 E-score

**Q.** Which binding signal does the source give for AGTAGATA here?
**A.** 0.442 E-score

**Q.** With TATATACA as the sequence, how does the binding signal read?
**A.** 0.409 E-score

**Q.** ATAGTTGG was tested. Which binding signal did it give?
**A.** 0.0271 E-score

**Q.** How did the binding signal turn out when CTATGTCA was run?
**A.** 0.225 E-score

**Q.** AATGTAAT was tested. Which binding signal did it give?
**A.** 0.326 E-score

**Q.** Which binding signal does the source give for GATAATAA here?
**A.** 0.369 E-score

**Q.** With AAATACAG as the sequence, how does the binding signal read?
**A.** 0.264 E-score

**Q.** For CGGTATAA, which binding signal is on record?
**A.** 0.28 E-score

**Q.** Which binding signal does the source give for AGTAAGGA here?
**A.** -0.0123 E-score

**Q.** With ATACCATA as the sequence, how does the binding signal read?
**A.** 0.286 E-score

**Q.** Which binding signal does the source give for ACATCATC here?
**A.** -0.0524 E-score

**Q.** For ACTAGTTA, which binding signal is on record?
**A.** 0.44 E-score

**Q.** CGGGCAGC was tested. Which binding signal did it give?
**A.** -0.142 E-score

**Q.** Which binding signal does the source give for ACATAGTC here?
**A.** 0.114 E-score
